In the supplement of paper PMC6897291:
Counter-ions that a name gives are not always drawn.

How the values were obtained:
U-2932 [1] = assay: growth inhibition by drug alone (1 - RLU/untreated control) (fraction); higher = stronger inhibition; conditions: 177Lu-lilotomab satetraxetan 0 ug/ml
Method in brief: (§1)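 RIVA or U-2932 cells were left untreated or pretreated for 18 h with a radiolabelled anti-CD37 antibody conjugate (~600 MBq/mg) at 0.5 µg/ml for RIVA or 1 µg/ml for U-2932. The cells were then washed and seeded at 3,000 cells/well on plates pre-printed with the Selleck Cambridge Cancer Compound library, dosed at 10/100 nM for RIVA and 10/1,000 nM for U-2932. From day 3, RealTime-Glo luminescence was read daily after 1 h at 37°C. Growth inhibition was taken as one minus RLU over the mean of the untreated no-drug wells, of which there were 48 per plate.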

RIVA [2] = assay: as above; conditions: 177Lu-lilotomab satetraxetan 0 ug/ml
Method in brief: as §1

U-2932 [3] = assay: growth inhibition by drug plus 177Lu-lilotomab satetraxetan (1 - RLU/untreated control) (fraction); higher = stronger inhibition; conditions: 177Lu-lilotomab satetraxetan 1 ug/ml
Method in brief: as §1

RIVA [4] = assay: as above; conditions: 177Lu-lilotomab satetraxetan 0.5 ug/ml
Method in brief: as §1

SMILES | growth inhibition by drug alone (U-2932 [1]; 10 nM, time (day): 3) | growth inhibition by drug alone (U-2932 [1]; 10 nM, time (day): 4) | growth inhibition by drug alone (U-2932 [1]; 10 nM, time (day): 5) | growth inhibition by drug alone (U-2932 [1]; 10 nM, time (day): 6) | growth inhibition by drug alone (U-2932 [1]; 1000 nM, time (day): 3) | growth inhibition by drug alone (U-2932 [1]; 1000 nM, time (day): 4) | growth inhibition by drug alone (U-2932 [1]; 1000 nM, time (day): 5) | growth inhibition by drug alone (U-2932 [1]; 1000 nM, time (day): 6) | growth inhibition by drug alone (RIVA [2]; 10 nM, time (day): 3) | growth inhibition by drug alone (RIVA [2]; 10 nM, time (day): 4) | growth inhibition by drug alone (RIVA [2]; 10 nM, time (day): 5) | growth inhibition by drug alone (RIVA [2]; 10 nM, time (day): 6) | growth inhibition by drug alone (RIVA [2]; 100 nM, time (day): 3) | growth inhibition by drug alone (RIVA [2]; 100 nM, time (day): 4) | growth inhibition by drug alone (RIVA [2]; 100 nM, time (day): 5) | growth inhibition by drug alone (RIVA [2]; 100 nM, time (day): 6) | growth inhibition by drug plus 177Lu-lilotomab satetraxetan (U-2932 [3]; 10 nM, time (day): 3) | growth inhibition by drug plus 177Lu-lilotomab satetraxetan (U-2932 [3]; 10 nM, time (day): 4) | growth inhibition by drug plus 177Lu-lilotomab satetraxetan (U-2932 [3]; 10 nM, time (day): 5) | growth inhibition by drug plus 177Lu-lilotomab satetraxetan (U-2932 [3]; 10 nM, time (day): 6) | growth inhibition by drug plus 177Lu-lilotomab satetraxetan (U-2932 [3]; 1000 nM, time (day): 3) | growth inhibition by drug plus 177Lu-lilotomab satetraxetan (U-2932 [3]; 1000 nM, time (day): 4) | growth inhibition by drug plus 177Lu-lilotomab satetraxetan (U-2932 [3]; 1000 nM, time (day): 5) | growth inhibition by drug plus 177Lu-lilotomab satetraxetan (U-2932 [3]; 1000 nM, time (day): 6) | growth inhibition by drug plus 177Lu-lilotomab satetraxetan (RIVA [4]; 10 nM, time (day): 3) | growth inhibition by drug plus 177Lu-lilotomab satetraxetan (RIVA [4]; 10 nM, time (day): 4) | growth inhibition by drug plus 177Lu-lilotomab satetraxetan (RIVA [4]; 10 nM, time (day): 5) | growth inhibition by drug plus 177Lu-lilotomab satetraxetan (RIVA [4]; 10 nM, time (day): 6) | growth inhibition by drug plus 177Lu-lilotomab satetraxetan (RIVA [4]; 100 nM, time (day): 3) | growth inhibition by drug plus 177Lu-lilotomab satetraxetan (RIVA [4]; 100 nM, time (day): 4) | growth inhibition by drug plus 177Lu-lilotomab satetraxetan (RIVA [4]; 100 nM, time (day): 5) | growth inhibition by drug plus 177Lu-lilotomab satetraxetan (RIVA [4]; 100 nM, time (day): 6)
C=CC[C@@H]1/C=C(\C)C[C@H](C)C[C@H](OC)[C@H]2O[C@@](O)(C(=O)C(=O)N3CCCC[C@H]3C(=O)O[C@H](/C(C)=C/[C@@H]3CC[C@@H](O)[C@H](OC)C3)[C@H](C)[C@@H](O)CC1=O)[C@H](C)C[C@@H]2OC [FK-506 (Tacrolimus)] | 0.267 | 0.364 | 0.442 | 0.532 | 0.227 | 0.39 | 0.449 | 0.553 | 0.737 | 0.636 | 0.618 | 0.602 | 0.867 | 0.796 | 0.777 | 0.783 | 0.323 | 0.406 | 0.478 | 0.594 | 0.206 | 0.367 | 0.459 | 0.574 | 0.801 | 0.806 | 0.834 | 0.875 | 0.87 | 0.859 | 0.89 | 0.913
CC[C@]1(O)C[C@@H]2CN(CCc3c([nH]c4ccccc34)[C@@](C(=O)OC)(c3cc4c(cc3OC)N(C)[C@H]3[C@@](O)(C(=O)OC)[C@H](OC(C)=O)[C@]5(CC)C=CCN6CC[C@]43[C@@H]65)C2)C1 [Vinblastine] | 0.125 | 0.0844 | 0.0429 | 0.00677 | 0.942 | 0.96 | 0.971 | 0.978 | 0.0866 | 0.101 | 0.0372 | -0.193 | 0.546 | 0.442 | 0.393 | 0.337 | 0.0509 | 0.085 | 0.136 | 0.198 | 0.96 | 0.973 | 0.981 | 0.984 | 0.383 | 0.503 | 0.523 | 0.53 | 0.574 | 0.643 | 0.659 | 0.668
CS(=O)(=O)CCNCc1ccc(-c2ccc3ncnc(Nc4ccc(OCc5cccc(F)c5)c(Cl)c4)c3c2)o1 [Lapatinib Ditosylate (Tykerb)] | 0.0817 | 0.081 | 0.00227 | -0.0646 | 0.0164 | 0.0506 | -0.0238 | -0.169 | -0.0232 | 0.00959 | -0.0719 | -0.295 | -0.283 | -0.179 | -0.183 | -0.291 | 0.108 | 0.154 | 0.199 | 0.225 | 0.0709 | 0.127 | 0.153 | 0.277 | 0.649 | 0.657 | 0.672 | 0.674 | 0.379 | 0.475 | 0.487 | 0.486
CCOc1ccc(Cc2cc([C@@H]3O[C@H](CO)[C@@H](O)[C@H](O)[C@H]3O)ccc2Cl)cc1 [Dapagliflozin] | 0.142 | 0.11 | -0.0277 | -0.0754 | 0.0652 | 0.0655 | 0.0265 | -0.143 | 0.0261 | 0.0489 | -0.0941 | -0.357 | -0.159 | -0.0453 | -0.0994 | -0.161 | 0.0831 | 0.139 | 0.185 | 0.224 | 0.0836 | 0.124 | 0.161 | 0.282 |  |  |  |  |  |  |  | 
OCCn1cc(-c2ccc3c(c2)CC/C3=N\O)c(-c2ccncc2)n1 | -0.0296 | -0.0312 | -0.153 | -0.152 | -0.112 | -0.139 | -0.146 | -0.12 | -0.166 | -0.13 | -0.183 | -0.335 | -0.39 | -0.208 | -0.171 | -0.236 | -0.00182 | 0.0536 | 0.0736 | 0.0788 | -0.118 | -0.0611 | -0.0101 | 0.0758 | 0.513 | 0.569 | 0.578 | 0.59 | 0.436 | 0.551 | 0.585 | 0.602
COc1cc2ncnc(Nc3cccc(Br)c3)c2cc1OC | 0.0352 | 0.0294 | -0.0462 | -0.213 | -0.0358 | -0.00581 | -0.044 | -0.226 | -0.0227 | 0.0203 | -0.0662 | -0.376 | -0.0939 | -0.0578 | -0.0794 | -0.167 | -0.0269 | -0.00153 | 0.00885 | 0.0642 | -0.0997 | 0.0384 | 0.0191 | 0.0515 | 0.308 | 0.458 | 0.483 | 0.516 | 0.349 | 0.482 | 0.487 | 0.467
CC(=O)[C@]1(O)Cc2c(O)c3c(c(O)c2[C@@H](O[C@H]2C[C@H](N)[C@H](O)[C@H](C)O2)C1)C(=O)c1ccccc1C3=O [Idarubicin HCl] | 0.517 | 0.599 | 0.684 | 0.751 | 0.962 | 0.973 | 0.977 | 0.98 | 0.685 | 0.744 | 0.786 | 0.827 | 0.781 | 0.825 | 0.851 | 0.883 | 0.584 | 0.712 | 0.817 | 0.881 | 0.972 | 0.979 | 0.981 | 0.985 | 0.924 | 0.947 | 0.964 | 0.971 | 0.831 | 0.89 | 0.913 | 0.939
